Data published in PubChem BioAssay AID743482 (Broad Institute, 2014).
Values without a mark were called inactive.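 The calls were made as follows: active = falling viability signal whose fitted half-maximal concentration is at most twice the highest tested dose; inconclusive = flat fit with a moderate drop, or a poor curve fit; inactive = the rest.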

assay: HepG2 viability loss by ATP level – cell-based, CellTiter-Glo luminescence, dry powder, cytotoxicity control, dose response (AID 743482); details: 72 h; series mostly up to 26 µM; activity change, negative = cytotoxicity: at the top concentration

| Structure (SMILES) | activity change, negative = cytotoxicity |
| --- | --- |
| C[C@H](CO)N1C[C@H](C)[C@H](CN(C)C(=O)Nc2ccc(F)cc2)OCCCC[C@H](C)Oc2ccc(NC(=O)C3CCC3)cc2C1=O | 10.1% |
| C[C@H](CO)N1C[C@H](C)[C@H](CN(C)C(=O)Nc2ccc(C(F)(F)F)cc2)OCCCC[C@H](C)Oc2ccc(NC(=O)CCC(F)(F)F)cc2C1=O | 27.6% |
| C[C@H](CO)N1C[C@H](C)[C@H](CN(C)C(=O)Nc2ccc(F)cc2)OCCCC[C@H](C)Oc2ccc(NC(=O)C3CCCCCC3)cc2C1=O | 14% |
| C[C@H](CO)N1C[C@H](C)[C@H](CN(C)C(=O)Nc2cccc(F)c2)OCCCC[C@H](C)Oc2ccc(NC(=O)C3CCCCC3)cc2C1=O | 6.51% |
| C[C@@H]1CCCCO[C@H](CN(C)C(=O)Nc2cccc3ccccc23)[C@@H](C)CN([C@@H](C)CO)C(=O)c2cc(NC(=O)C3CCCCC3)ccc2O1 | 54.1% |
| COc1ccc(NC(=O)N(C)C[C@@H]2OCCCC[C@H](C)Oc3ccc(NC(=O)C4CCCCC4)cc3C(=O)N([C@H](C)CO)C[C@@H]2C)cc1 | 1.76% |
| C[C@H](CO)N1C[C@H](C)[C@H](CN(C)C(=O)Nc2ccc(F)cc2)OCCCC[C@H](C)Oc2ccc(NC(=O)C3CCOCC3)cc2C1=O | 13% |
| COc1ccc(NC(=O)N(C)C[C@@H]2OCCCC[C@H](C)Oc3ccc(NC(=O)NC4CCCCC4)cc3C(=O)N([C@H](C)CO)C[C@@H]2C)cc1 | 37.9% |
| C[C@@H]1CCCCO[C@@H](CN(C)C(=O)Nc2cccc3ccccc23)[C@H](C)CN([C@@H](C)CO)C(=O)c2cc(NC(=O)C3CCCCC3)ccc2O1 | -6.6% |
| C[C@H](CO)N1C[C@H](C)[C@H](CN(C)C(=O)Nc2ccccc2)OCCCC[C@H](C)Oc2ccc(NC(=O)Nc3ccc4c(c3)OCO4)cc2C1=O | 2.13% |
| C[C@H]1CCCCO[C@@H](CN(C)C(=O)Nc2cccc3ccccc23)[C@@H](C)CN([C@@H](C)CO)C(=O)c2cc(NC(=O)C3CCCCC3)ccc2O1 | 11.6% |
| C[C@H](CO)N1C[C@H](C)[C@H](CN(C)C(=O)Nc2ccccc2)OCCCC[C@H](C)Oc2ccc(NC(=O)CCC(F)(F)F)cc2C1=O | 15.7% |
| C[C@H](CO)N1C[C@H](C)[C@H](CN(C)C(=O)Nc2ccccc2)OCCCC[C@H](C)Oc2ccc(NC(=O)Nc3ccccc3)cc2C1=O | 37.9% |
| C[C@H](CO)N1C[C@H](C)[C@H](CN(C)C(=O)Nc2ccc(F)cc2)OCCCC[C@H](C)Oc2ccc(NC(=O)NC3CCCCC3)cc2C1=O | 39% |
| C[C@H](CO)N1C[C@H](C)[C@H](CN(C)C(=O)Nc2ccc(F)cc2)OCCCC[C@H](C)Oc2ccc(NC(=O)Nc3ccccc3)cc2C1=O | 25.8% |
| C[C@H]1CCCCO[C@@H](CN(C)C(=O)Nc2ccc(F)cc2)[C@@H](C)CN([C@@H](C)CO)C(=O)c2cc(NC(=O)C3CCCCC3)ccc2O1 | 50.6% |
| C[C@H](CO)N1C[C@H](C)[C@H](CN(C)C(=O)Nc2cccc3ccccc23)OCCCC[C@H](C)Oc2ccc(NC(=O)c3ccccc3)cc2C1=O | 22.5% |
| Cc1ccc(NC(=O)N(C)C[C@@H]2OCCCC[C@H](C)Oc3ccc(NC(=O)C4CCCCC4)cc3C(=O)N([C@H](C)CO)C[C@@H]2C)cc1 | 8.53% |
| C[C@H](CO)N1C[C@H](C)[C@H](CN(C)C(=O)Nc2ccc(Cl)cc2)OCCCC[C@H](C)Oc2ccc(NC(=O)C3CCCCC3)cc2C1=O | -1.97% |
| C[C@H]1CCCCO[C@@H](CN(C)C(=O)Nc2ccccc2)[C@@H](C)CN([C@@H](C)CO)C(=O)c2cc(NC(=O)NC3CCCCC3)ccc2O1 | 47.5% |
| C[C@H](CO)N1C[C@H](C)[C@H](CN(C)C(=O)Nc2ccc(F)cc2)OCCCC[C@H](C)Oc2ccc(NC(=O)C3CCCCC3)cc2C1=O | 51.3% |
| COc1ccc(S(=O)(=O)N(C)C[C@@H]2OCCCC[C@H](C)Oc3ccc(NS(=O)(=O)c4ccc(Cl)cc4)cc3C(=O)N([C@@H](C)CO)C[C@@H]2C)cc1 | -12% |
| COc1ccc(S(=O)(=O)N(C)C[C@@H]2OCCCC[C@H](C)Oc3ccc(NS(=O)(=O)c4ccc(F)cc4)cc3C(=O)N([C@@H](C)CO)C[C@@H]2C)cc1 | 3.65% |
| C[C@H]1CCCCO[C@@H](CN(C)S(=O)(=O)c2ccc(Cl)cc2)[C@@H](C)CN([C@@H](C)CO)C(=O)c2cc(NC(=O)NC3CCCCC3)ccc2O1 | -6.85% |
| C[C@H]1CCCCO[C@@H](CN(C)C(=O)Nc2ccc3c(c2)OCO3)[C@@H](C)CN([C@@H](C)CO)C(=O)c2cc(NC(=O)NC3CCCCC3)ccc2O1 | 6.93% |
| C[C@@H]1CN([C@H](C)CO)C(=O)c2cc(NC(=O)C3CCCCC3)ccc2O[C@@H](C)CCCCO[C@H]1CN(C)C(=O)Nc1cccc2ccccc12 | -23.2% |
